# Out of some 390,000 compounds screened, about 17,000 (4.4%) were called active. Inconclusive results (about 8%) are left out. This is one part of a sample in which actives are shown more often than they occur. Unmarked numbers belong to inactive results. Calls follow the shape of the dose curve; as a rule, active = well fitted inhibition curve with a large enough effect; inconclusive = small, poorly fitted or top-dose-only effect; inactive = no such curve, though single readings can be large or run the other way.
# Target: Lysine-specific demethylase 4A (Homo sapiens) (UniProt O75164)
# Assay: qHTS Assay for Inhibitors of JMJD2A-Tudor Domain; also: nearly all actives have a fitted effect of over 50% in size
# Settings: AlphaScreen JMJD2A-Tudor / H3K4me3 peptide binding; series mostly up to 114 µM; activity change, negative = inhibition: at the top concentration
# % is scaled to controls: 0 for no effect and ±100 for the full control effect; potency is read from the fitted curve at half-maximal effect.
# Sequence of Lysine-specific demethylase 4A (Homo sapiens) (O75164 whole entry, looked up, the tested form may be a part): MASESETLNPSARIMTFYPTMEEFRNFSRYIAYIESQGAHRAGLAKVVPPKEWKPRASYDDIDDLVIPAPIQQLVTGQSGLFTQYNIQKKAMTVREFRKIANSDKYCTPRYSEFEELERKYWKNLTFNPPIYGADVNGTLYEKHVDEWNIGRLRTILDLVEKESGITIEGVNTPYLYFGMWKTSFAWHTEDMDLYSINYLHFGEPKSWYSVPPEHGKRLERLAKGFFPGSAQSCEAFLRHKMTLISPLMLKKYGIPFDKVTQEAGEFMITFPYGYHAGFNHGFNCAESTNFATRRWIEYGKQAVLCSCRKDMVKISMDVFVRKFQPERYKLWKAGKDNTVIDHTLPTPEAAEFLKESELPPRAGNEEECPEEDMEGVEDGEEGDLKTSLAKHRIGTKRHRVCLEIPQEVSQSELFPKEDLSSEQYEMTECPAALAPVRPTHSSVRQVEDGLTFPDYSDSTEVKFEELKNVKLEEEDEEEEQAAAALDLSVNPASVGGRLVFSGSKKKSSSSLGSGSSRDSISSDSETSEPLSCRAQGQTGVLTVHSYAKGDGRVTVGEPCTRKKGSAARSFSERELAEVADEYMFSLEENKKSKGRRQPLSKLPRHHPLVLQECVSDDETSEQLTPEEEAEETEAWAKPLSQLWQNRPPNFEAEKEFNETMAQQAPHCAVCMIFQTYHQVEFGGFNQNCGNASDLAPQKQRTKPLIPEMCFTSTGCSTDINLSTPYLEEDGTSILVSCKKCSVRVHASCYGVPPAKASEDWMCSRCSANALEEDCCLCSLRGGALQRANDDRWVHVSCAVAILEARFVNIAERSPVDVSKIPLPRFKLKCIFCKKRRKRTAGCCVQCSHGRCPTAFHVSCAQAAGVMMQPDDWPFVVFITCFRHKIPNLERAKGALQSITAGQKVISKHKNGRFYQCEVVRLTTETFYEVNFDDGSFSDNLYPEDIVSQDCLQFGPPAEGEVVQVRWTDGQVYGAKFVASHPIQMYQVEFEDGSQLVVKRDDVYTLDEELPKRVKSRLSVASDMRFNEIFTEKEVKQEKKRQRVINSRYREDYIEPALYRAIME
Compound,"activity change, negative = inhibition [%]",Potency
Cn1cnnc1SCC(=O)Nc1ccc(N2CCOCC2)cc1,-6.09,
NC1=NC(c2cc(F)cc(F)c2)n2c(nc3ccccc32)N1 (configuration not stated),-11.9,
O=C(c1ccc(F)cc1)N1CCCC(C(=O)N2CCCCC2)C1 (configuration not stated),-5.84,
Brc1ccc2c(c1)NC(c1cccnc1)=NC(c1ccccc1)=N2,-22.3,
Oc1oc(-c2ccccc2Br)nc1/C=N/c1ccccn1,-28.1,
COc1ccc(C2CC(=O)Oc3ccc(C(C)(C)C)cc32)cc1 (configuration not stated),17.9,
CCOc1cccc(NC(=O)c2ccc(F)c(S(=O)(=O)N(CC)c3cccc(C)c3)c2)c1,4.89,
COc1ccccc1-n1cnc2cc(NS(=O)(=O)c3ccccc3)ccc21,-24.5,
COc1ccc(S(=O)(=O)NCC(c2ccc(C)cc2)N2CCN(C)CC2)cc1OC (configuration not stated),-5.52,
C[C@@H]1O[C@@H](OC[C@H]2O[C@@H](Oc3c(-c4ccc(O)cc4)oc4cc(O)cc(O)c4c3=O)[C@H](O)[C@@H](O)[C@@H]2O)[C@H](O)[C@H](O)[C@H]1O,-18.4,
Nc1ccc2c(c1)C(=Cc1cccnc1)c1ccccc1-2,,35.5 µM (active)
O=C1c2ccccc2-c2ncnc3c(N4CCOCC4)cc(N4CCOCC4)c1c23,,44.7 µM (active)
COc1cc2nc(SCc3ccc(F)cc3)n3nc(CCn4c(C)nc5ccccc54)nc3c2cc1OC,-21.7,
O=C(CN1CCCCCC1)NCCN1C(=O)S/C(=C\c2ccccc2Cl)C1=O,-27.5,
COc1ccc(Cl)cc1NC(=O)CN(C)Cc1ccc(OC)c(OC)c1,,1.26 µM (active)
O=C(Nc1nc2ccc(F)cc2s1)c1nc(SCc2ccccc2F)ncc1Cl,-16.7,
CCOc1ccc(CNC(=O)Cn2cc3c(n2)-c2c(oc(C(=O)N4CCCC4)c2C)CC3)cc1,-14.7,
O=C(Cn1c(=O)n(Cc2ccccc2)c(=O)c2sc3ccccc3c21)Nc1ccccc1F,0.683,
CC(=O)c1ccc(NC(=O)Cn2c(=O)oc3ccccc32)cc1,-6.82,
COc1ccc(C2c3c(oc4ccccc4c3=O)C(=O)N2Cc2ccc3c(c2)OCO3)cc1 (configuration not stated),-3.78,
COc1cccc(NC(=O)C(=O)NCC(c2ccc3c(c2)OCO3)N2CCN(C)CC2)c1 (configuration not stated),3.55,
CC(=O)Nc1cccc(NC(=O)CSc2cn(CC(=O)N3CCCC3)c3ccccc23)c1,-5.86,

Compound,"activity change, negative = inhibition [%]",Potency
CCCCN1C(=O)/C(=C2/C=CC=CN2C)SC1=S,,44.7 µM (active)
CCOc1cc(C2C(C(=O)c3ccco3)=C(O)C(=O)N2Cc2ccccc2)ccc1O (configuration not stated),-27.6,
CCOC(=O)C1CCC(CN(Cc2ccc(OC)cc2)S(=O)(=O)c2ccc(F)c(C(=O)Nc3cc(C)ccc3C)c2)CC1 (configuration not stated),-18.3,
CC1Cc2cc(/C(O)=C3\C(=O)C(=O)N(Cc4cccnc4)C3c3ccccc3F)ccc2O1 (configuration not stated),-12.8,
Cc1ccc(N(CC(=O)NCC(C)c2ccccc2)S(=O)(=O)N(C)C)cc1 (configuration not stated),-10,
N#C/C(=C(\O)CCl)c1nnc2n1CCCCC2,,35.5 µM (active)
CN(c1ccc2nc3ccccc3c(=O)n2n1)C1CCCCC1,4.35,
CCOc1ccc(CNC(=O)c2cc(=O)[nH]c3ccc(S(=O)(=O)N4CCCCC4)cc23)cc1,-11.3,
COc1ccc(OC)c(CCNC(=O)CCCn2c(=O)c3cccn3c3cccnc32)c1,-6.23,
CC(C)(C)c1ccc(C(=O)CSc2ncn[nH]2)cc1,,20 µM (active)
CSCCC(NC(=O)c1ccc(=O)n(C)n1)c1nc2ccccc2[nH]1 (configuration not stated),,89.1 µM (active)
O=C(CN1C(=O)COc2ccc(S(=O)(=O)N3CCOCC3)cc21)N1CCN(c2cccc(Cl)c2)CC1,-21.2,
CCc1nc2onc(C)c2c(=O)n1CC(=O)O,-23.5,
CCCCOc1ccc(C(=O)Nc2cccc(-c3nc4ccccc4o3)c2C)cc1,-13.1,
Cc1nc(NC(=O)CN(C)S(=O)(=O)c2ccc(Cl)cc2)sc1C,-30.8,
Cc1c(OC(C)C(=O)N[C@@H](Cc2ccccc2)C(=O)O)ccc2c3c(c(=O)oc12)CCCC3 (some centres not stated),-10.9,
COc1ccccc1N1CCN(c2nc(C)cc(=O)[nH]2)CC1,-3.79,
CCOc1ccc(N(Cc2ccccc2)C(=O)c2nc(S(C)(=O)=O)ncc2Cl)cc1,-13.2,
COc1cc(C(=O)N2CCN(c3ccc(Nc4ccc(C)cc4)nn3)CC2)cc(OC)c1OC,-20.8,
Cc1ccc(OCC(=O)Nc2ccc(OCc3cc(=O)n4c(C)csc4n3)cc2)cc1C,-23.8,
COc1cccc(CNC(=O)c2ccc3c(c2)sc2nc(-c4cccc(OC)c4)cn23)c1,0.987,
COc1cccc2c(O)cc(=O)n(C)c12,-1.39,

Compound,"activity change, negative = inhibition [%]",Potency
Cc1cc(C)c(NC(=O)c2cc3sc(Cl)cc3n2C)c(C)c1,-1.09,
COc1cccc(CN2CCNC(=O)C2CC(=O)N(C)CCc2ccccn2)c1 (configuration not stated),-9.06,
O=C(CCSCc1ccccc1F)N1CCN(c2ccc(Cl)cc2)CC1,-19,
Oc1c(C(c2ccc(F)cc2)N2CCN(Cc3ccccc3)CC2)sc2nc(-c3ccco3)nn12 (configuration not stated),-35.1,
Cc1ccc(NCc2n[nH]c(=S)n2-c2ccccc2)cc1Cl,-18.5,
CCc1ccccc1NC(=O)c1ccc2nc(CCc3ccccc3)oc2c1,-6.71,
COc1ccc(OC)c(CNC(=O)Cn2nc(C)c3c(C)n(-c4ccccc4)nc3c2=O)c1,0.345,
Cc1ccc2cccc(NC(=O)c3cccc4ccccc34)c2n1,29.1,
COc1cc(C2CC(=O)Oc3cc(OC)c(OC)c(OC)c32)cc(OC)c1OC (configuration not stated),-11.6,
CCOC(=O)C1CCCCN1Cc1ccc(OC)c(OC)c1OC (configuration not stated),,2.24 µM (active)
C=CCn1c(COc2cccc3cccnc23)nnc1SCC(=O)OC,-7.94,
CCc1nccn1S(=O)(=O)c1cc(Br)ccc1Br,-1.49,
N#C/C(=C\c1ccccc1F)c1nc2ccccc2c(=O)[nH]1,-15.7,
COc1ccc(C/C(N)=N/OC(=O)c2ccco2)cc1OC,,44.7 µM (active)
COc1cc(/C=C/C(=O)Nc2ccc(OC)c(S(=O)(=O)N3CCOCC3)c2)ccc1OCC#N,-21.4,
CC(CN1CCC(n2nccc2NC(=O)C2CCCC2)CC1)c1ccccc1 (configuration not stated),-9.49,
N#Cc1nc(/C=C/c2ccc(F)cc2)oc1NC1CCCCC1,-25.8,
Cn1c(=O)c2c(nc(SCC(=O)Nc3ccc(F)cc3)n2Cc2ccccc2)n(C)c1=O,2.06,
Cc1cccc(NC(=O)N2CCN(C)c3ncccc32)c1C,-19.5,
CNc1ccc(NC(C)=O)cc1[N+](=O)[O-],-19.1,
Cc1cc(-c2n[nH]c(=S)n2/N=C/c2ccco2)n[nH]1,,3.98 µM (active)
Cn1nc(-c2ccccc2)c(-c2ccccc2)c(C(=O)Nc2ccc(S(N)(=O)=O)cc2)c1=O,-18.9,

Compound,"activity change, negative = inhibition [%]",Potency
Cc1cccc(OCCSc2nc3ccc(NC(=O)COc4ccccc4C)cc3s2)c1,2.32,
CCOc1ccc(-c2nonc2NC(=O)c2oc3ccc(CC)cc3c2C)cc1,-12.6,
Cc1ccc(C)c(Cn2c(C(=O)O)c(CNCc3cccs3)c3ccccc32)c1,-32.7,
COc1ccc(-c2cc(C(=O)NC(Cc3c[nH]c4ccccc34)C(=O)O)c(C)o2)cc1OC (configuration not stated),,22.4 µM (active)
COc1ccccc1OCC(=O)OCc1cc(-c2ccco2)on1,-15.5,
Cc1ccc(CNC(=O)Cn2c(=O)ccc3cc(S(=O)(=O)N4CCCC4)ccc32)cc1,-0.323,
COc1ccccc1-n1ccnc(SCC(=O)NC2CCCCC2)c1=O,,35.5 µM (active)
CCOC(=O)c1ccc(CN(Cc2ccccc2)S(=O)(=O)c2ccc(Cl)cc2)cc1,45,
Cc1cc2c(s1)c1cnn(Cc3cc(F)c(Cl)cc3Cl)c(=O)c1n2C,6.85,
COc1ccc(-c2nnc(SCC(=O)c3ccco3)n2-c2ccccc2)cc1,,56.2 µM (active)
O=[N+]([O-])c1ccc(N/N=C2/CCCCC2c2ccccn2)c([N+](=O)[O-])c1 (configuration not stated),,31.6 µM (active)
Nc1scc[n+]1Cc1cccc2cccnc12,-15,
CCOc1ccc(CCNC(=O)CN(c2ccc(C)cc2)S(=O)(=O)N(C)C)cc1OCC,-2.98,
COc1cc(OC)c(C(=O)NCc2ccc3c(c2)OCO3)cc1OC,-16.7,
O=S(=O)(c1ccc2nc(NCc3ccccc3Cl)ccc2c1)N1CCCCC1,-26,
CCn1c(CNC(=O)C23CC4CC(CC(C4)C2)C3)nnc1SCC(=O)Nc1ccc(OC)cc1,-11.8,
Cc1ccc(Cl)c(NC(=O)CN(C)CC(=O)Nc2ccc(F)c(F)c2F)c1Cl,,70.8 µM (active)
COc1ccc(NC(=O)Cn2c(=O)n(CCC(C)C)c(=O)c3cccnc32)cc1Cl,-14.9,
COc1ccccc1CNC(=O)Cn1nc(C)c2nn(-c3ccc(Cl)cc3)c(C)c2c1=O,-14.6,
CCC(=O)N1CCc2cc(CNS(=O)(=O)c3ccc(Br)s3)ccc21,-0.649,
CC(C)OC(=O)c1ccc(NCc2cc(O)ccc2O)cc1Cl,,10 µM (active)
O=C(NCCc1csc(-c2ccc(C(F)(F)F)cc2)n1)C(=O)Nc1ccc(F)c(Cl)c1,-12.9,

Compound,"activity change, negative = inhibition [%]",Potency
Cc1cc([N+](=O)[O-])c(NC2CCCCC2)c([N+](=O)[O-])c1,,25.1 µM (active)
COC(=O)CCNc1ccc2c(c1)OCCO2,-29.7,
COc1cc2c(=O)c(S(=O)(=O)c3ccc(C(C)C)cc3)cn(Cc3ccccc3C)c2cc1OC,-26.8,
Brc1ccccc1CN1CCC(Cc2ccccc2)CC1,,0.794 µM (active)
Cc1c(NS(=O)(=O)c2ccc(Cl)cc2)c(=O)n(-c2ccccc2)n1C,9,
COc1ccc(N2CCN(C(=O)CSCc3nc(-c4ccccc4Cl)oc3C)CC2)cc1,,50.1 µM (active)
O=C(NCC(c1ccc2c(c1)OCO2)N1CCN(c2ccccc2)CC1)C(=O)Nc1ccccc1F (configuration not stated),-30,
Cc1ccc(C(=O)N2CCc3cc(CNC(=O)c4ccc(Br)cc4)ccc32)cc1,-21,
O=C(Nc1ccc(-n2ccnc2P(=O)(O)c2ccccc2)cc1)c1ccccc1Br,,8.91 µM (active)
O=C(COc1ccc(Cl)cc1)Nc1ccc2c(c1)OCO2,-8.48,
Oc1c(CN2CCCC2)cc(COCc2ccccc2)c2cccnc12,,25.1 µM (active)
O=C(CNC(=O)c1ccccc1)OC(C(=O)Nc1cc([N+](=O)[O-])ccc1F)c1ccccc1 (configuration not stated),-28.1,
COc1ccc(C(=O)CSc2c(C(C)C)cnc3c2c(=O)n(C)c(=O)n3C)cc1,-18.2,
COc1ccc(S(=O)(=O)NCc2cccn2Cc2cccc(C)c2)cc1,-8.28,
C#CCOc1ccc(C2CC(=O)Nc3c2c(C)nn3-c2nc(C)cc(C)n2)cc1 (configuration not stated),-27.2,
COc1cc(/C=N\Nc2nc(-c3cccs3)c(NC(C)=O)s2)ccc1O,,25.1 µM (active)
COc1ccc(CCNS(=O)(=O)c2cccc3cccnc23)cc1OC,-18.8,
COc1ccc(Cn2c(=O)c3oc4ccccc4c3n(CC(=O)Nc3ccc(F)cc3F)c2=O)cc1,-16.5,
COc1cc(OC)c(OC)cc1/C=C/c1nc2cc3ccccc3cc2c(=O)n1-c1ccc(F)c(Cl)c1,-24.5,

# Source: PubChem BioAssay AID504339 (National Center for Advancing Translational Sciences (NCATS), 2011)
